From PubChem BioAssay
ALDH1A1 inh – qHTS Assay for Inhibitors of Aldehyde Dehydrogenase 1 (ALDH1A1). Purified ALDH1A1, NADH fluorescence, propionaldehyde substrate. Aldehyde dehydrogenase 1A1 (Homo sapiens), P00352. Potency, µM (titrated, usually from 75.3 µM), for the others: at the top dose activity, negative = inhibition, usual class: inhibitors. 220,000 compounds, 7.3% hits; active = well fitted inhibition curve with a large enough effect, not every such curve was filed as active; inconclusive = small, poorly fitted or top-dose-only effect, or another doubt; inactive = no such curve, though single readings can be large or run the other way;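 also: potency is read from the fitted curve at half-maximal effect; plate controls were no enzyme wells and a reference inhibitor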
Target sequence (P00352 whole entry, looked up): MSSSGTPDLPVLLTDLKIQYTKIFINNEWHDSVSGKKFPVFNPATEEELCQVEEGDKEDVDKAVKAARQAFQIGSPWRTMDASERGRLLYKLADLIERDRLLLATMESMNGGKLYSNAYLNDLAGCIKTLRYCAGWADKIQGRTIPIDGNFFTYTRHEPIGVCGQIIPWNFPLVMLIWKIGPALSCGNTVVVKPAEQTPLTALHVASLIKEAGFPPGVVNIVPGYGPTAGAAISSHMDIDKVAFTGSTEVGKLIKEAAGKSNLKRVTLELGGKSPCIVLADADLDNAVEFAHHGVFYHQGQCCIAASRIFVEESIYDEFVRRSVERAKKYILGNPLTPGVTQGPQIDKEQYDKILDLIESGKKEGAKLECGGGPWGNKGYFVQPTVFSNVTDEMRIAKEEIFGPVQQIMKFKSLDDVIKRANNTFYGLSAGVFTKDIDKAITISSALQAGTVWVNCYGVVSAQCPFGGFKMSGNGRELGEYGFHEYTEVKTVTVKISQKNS
HPGD block – qHTS Assay for Inhibitors of HPGD (15-Hydroxyprostaglandin Dehydrogenase); purified HPGD, NADH fluorescence kinetic, PGE2 substrate; AID 894, 2007; Potency, µM, for the others: at the highest dose activity change, negative = inhibition, usual class: inhibitors; 15-hydroxyprostaglandin dehydrogenase [NAD(+)] (Homo sapiens), P15428; 150,000 compounds, 4.3% hits; active = well fitted inhibition curve with a large enough effect, not every such curve was filed as active; inconclusive = small, poorly fitted or top-dose-only effect, or another doubt; inactive = no such curve, though single readings can be large or run the other way; also: potency is read from the fitted curve at half-maximal effect; % is scaled to controls: 0 for no effect and ±100 for the full control effect
Target sequence (P15428 whole entry, looked up): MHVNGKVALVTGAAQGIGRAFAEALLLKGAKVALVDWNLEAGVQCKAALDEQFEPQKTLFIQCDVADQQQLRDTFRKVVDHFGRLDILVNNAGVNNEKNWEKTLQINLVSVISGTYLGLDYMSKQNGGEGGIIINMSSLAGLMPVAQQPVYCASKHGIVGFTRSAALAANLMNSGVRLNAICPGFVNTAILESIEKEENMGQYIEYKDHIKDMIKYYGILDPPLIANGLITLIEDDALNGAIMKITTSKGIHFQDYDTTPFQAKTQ
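20 nM HPGD preincubated 15 min at room temperature with compound in 50 mM Tris-HCl pH 8, 0.01% Tween 20. Started with 1 mM NAD+ and 30 uM prostaglandin E2; NADH fluorescence (360/450 nm) read 5 times over 30-s intervals, last minus first.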
PNC inhibitor – High Content Assay for Compounds that inhibit the Assembly of the Perinucleolar Compartment; PC3M PTB-GFP, PNC prevalence imaging, 16 h; hits give low values; activity change (PNC), negative = inhibition, % at 10 µM; 140,000 compounds, 3.1% hits; AID 2417, 2010;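 active = readout at or below -70, meaning at least 70% loss of cells showing the perinucleolar compartment, a nuclear body marking cancer cells; inconclusive = readout between -30 and a set limit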;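 also: plate controls were DMSO wells for no effect and camptothecin positive control wells for full effect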
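PC3M cells stably expressing PTB-GFP, 750–1000 cells/well, treated 16 h at 37 °C with compound (23 nl of library stock), in duplicate. After paraformaldehyde fixation and Hoechst stain, imaged at 20x; PNC prevalence scored by image analysis.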
HTT ATP protect – qHTS Multiplex Assay to Identify Dual Action Probes in a Cell Model of Huntington: Cytoprotection (ATP); PC12 HTT-Q103 induced, cytoprotection, ATP luminescence, 40 h; Potency, µM (series often up to 56.4 µM), for the others: cytoprotection (ATP increase), usual class: activators; 230,000 compounds, 0.14% hits; also: potency is read from the fitted curve at half-maximal effect; % of control where 0% means no effect; nearly all actives have a fitted effect of over 45% in size
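PC12 cells with ecdysone-inducible HTT exon 1 Q103-GFP, induced with 100 nM tebufenozide and co-treated with library compounds in a dose series (1536-well, 1500 cells/well). Cytoprotection read as ATP content by ATPlite luminescence.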
CBFb RUNX1 block – qHTS Assay for Compounds Blocking the Interaction Between CBF-beta and RUNX1 for the Treatment of Acute Myeloid Leukemia. AlphaScreen CBFb-His/RUNX1-biotin binding, biochemical. Potency, µM (doses to about 59.8 µM), for the others: at the top dose activity, negative = inhibition, actives largely listed as inhibitors. 230,000 tested, under 10 active. Runt-related transcription factor 1 (Homo sapiens) + Core-binding factor subunit beta …; also: % of control where 0% means no effect
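AlphaScreen binding: CBFb-His and RUNX1-biotin (30 nM each) preincubated 20 min, compound added for 15 min, then nickel and streptavidin beads for 90 min, all at room temperature. Disruption of the interaction by any mechanism counts as activity.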
HttQ103 aggreg – qHTS Multiplex Assay to Identify Dual Action Probes in a Cell Model of Huntington: Aggregate Formation (GFP); PC12 HttQ103-GFP aggregates, Acumen cytometry, 40 h; Potency, µM (highest dose often 46.1 µM), inactives show at the highest dose activity change, negative = inhibition, hits mostly inhibitors; 220,000 compounds, 1.1% hits; AID 1688, 2009; also: potency is read from the fitted curve at half-maximal effect; % is scaled to controls: 0 for no effect and ±100 for the full control effect; nearly all actives have a fitted effect of over 60% in size
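Compounds (qHTS titration) were added to PC12 cells expressing an ecdysone-driven HTT exon 1 Q103–GFP fusion after induction with 100 nM tebufenozide. Aggregate formation was measured as GFP objects in cell lysates.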
* marks the source's active call; other numbers are inactive results; ! = not active in a repeat; [ ] = remark or other dose. Only some compounds are listed: those with a hit (about 11% of all), similar ones and a draw of the others. Unless noted, calls follow the shape of the dose curve; as a rule, active = well fitted curve in the direction sought with a large enough effect; inconclusive = small, poorly fitted or top-dose-only effect, or another doubt; inactive = no such curve, though single readings can be large; an effect the other way counts as inactive or inconclusive.

Results for CC(=O)NC(=S)Nc1ccc(NC(=O)COc2ccc(Cl)cc2)cc1 ?
ALDH1A1 inh: -9.8%; HPGD block: -5.1%; PNC inhibitor: 9.1; HTT ATP protect: 8.3%; CBFb RUNX1 block: 3.6%; HttQ103 aggreg: 12.7%

How did CCCCCc1ccc(OCCCC[n+]2ccc(C)cc2)c(CCCCC)c1 do in these assays?
ALDH1A1 inh: -4.8%; HTT ATP protect: -68.4%[10 µM]; CBFb RUNX1 block: 2.5%; HttQ103 aggreg: inconclusive

What do the screens show for `CCCN(CCC)CCCNC(=O)C1c2cc(OC)c(OC)cc2C(=O)N(C)C1c1cccnc1` (configuration not stated)?
ALDH1A1 inh: 5.7%; HTT ATP protect: -20.4%; CBFb RUNX1 block: 1.7%; HttQ103 aggreg: 11.1%

Results for C[C@@](Cc1ccccc1)(C(=O)O)N1C(=O)c2ccc(C(=O)O)cc2C1=O ?
CBFb RUNX1 block: -1.3%

How did COC(=O)c1ccc(C(NC(=O)OCc2ccccc2)/C(=C/[C@@H](C)C(=O)NCC2CC2)c2cccnc2)cc1 (some centres not stated) do in these assays?
ALDH1A1 inh: -1.5%; HPGD block: -2.5%; HTT ATP protect: 15.3%; CBFb RUNX1 block: 11.6%

Results for CC(C(=O)NC1C(=O)N2C(C(=O)O)=C(CSc3nnnn3C)CSC12)n1cc(Cl)cn1 (configuration not stated) ?
ALDH1A1 inh: -15.2%; HTT ATP protect: 26.9%; CBFb RUNX1 block: -11.5%; HttQ103 aggreg: 21.3%

How did CCOc1ccc(C2NC(=O)C(C#N)=C(S)N2c2ccc(OC)cc2)cc1OC (configuration not stated) do in these assays?
ALDH1A1 inh: 20µM*; HPGD block: -28.9%; PNC inhibitor: 20.0; HTT ATP protect: -50.8%[10 µM]; CBFb RUNX1 block: 2.5%; HttQ103 aggreg: inconclusive

Results for N#Cc1cc(NC(=O)c2ccc(F)cc2)c(=O)n2c1[nH]c1ccccc12 ?
ALDH1A1 inh: 0.4%; HTT ATP protect: -161.8%; CBFb RUNX1 block: -2.8%; HttQ103 aggreg: 14.1µM*

What do the screens show for `COc1ccc(OC)c(NS(=O)(=O)c2ccc3c(c2)n(C)c(=O)n3C)c1`?
ALDH1A1 inh: -9.8%; HPGD block: 1.1%; PNC inhibitor: 3.4; HTT ATP protect: -8.9%[0.074 µM]; CBFb RUNX1 block: -6.6%; HttQ103 aggreg: -10.8%

Results for COc1ccccc1CNC(=O)c1ccc(Br)o1 ?
ALDH1A1 inh: inconclusive; HPGD block: 39.8µM*; PNC inhibitor: inconclusive; HTT ATP protect: -41.0%; CBFb RUNX1 block: 3.3%[89.1 µM]; HttQ103 aggreg: -15.1%

What do the screens show for `CC(=O)Nc1ccc(S(=O)(=O)N2CCN(Cc3ccccc3[N+](=O)[O-])CC2)cc1`?
ALDH1A1 inh: 22.4µM*; HTT ATP protect: -7.2%; CBFb RUNX1 block: -0.3%; HttQ103 aggreg: -27.7%

Results for Cc1[nH]c(=O)[nH]c(=O)c1S(=O)(=O)Nc1ccc(Oc2ccccc2)cc1 ?
ALDH1A1 inh: -5.5%; HPGD block: -8.6%; PNC inhibitor: inconclusive; HTT ATP protect: -12.4%; CBFb RUNX1 block: 4.5%; HttQ103 aggreg: inconclusive

What do the screens show for `O=C1NC2c3ccccc3C(=O)N2c2c1cnn2-c1ccccc1` (configuration not stated)?
ALDH1A1 inh: inconclusive; HPGD block: -19.9%; PNC inhibitor: -100.0*; HTT ATP protect: -3.9%[10 µM]; CBFb RUNX1 block: 0.8%; HttQ103 aggreg: -1.1%

Results for COCc1cc(=O)[nH]c(Nc2nc(C)c3ccccc3n2)n1 ?
ALDH1A1 inh: 20µM*; HPGD block: -15.8%; PNC inhibitor: -23.4; HTT ATP protect: -22.1%; CBFb RUNX1 block: 2.4%; HttQ103 aggreg: -61.8%

How did CCn1[nH]c(=O)c(=Nc2c(C)n(C)n(-c3ccccc3)c2=O)cc1-c1ccc(Cl)cc1 do in these assays?
ALDH1A1 inh: -3.5%; HPGD block: -5.5%; PNC inhibitor: -3.6; HTT ATP protect: -11.2%; CBFb RUNX1 block: 6.7%; HttQ103 aggreg: -2.6%

How did C=CCc1cc(/C=N\NC(=O)CSc2nnc(CCCc3ccc(OC)c(C)c3)o2)cc(OC)c1O do in these assays?
ALDH1A1 inh: -5.7%; HPGD block: -0.7%; PNC inhibitor: 22.8; HTT ATP protect: -14.7%; CBFb RUNX1 block: 0.8%; HttQ103 aggreg: 16.0%

How did Cc1ccc(S(=O)(=O)/N=C(\c2ccccc2)N(C)S(=O)(=O)c2ccccc2)cc1 do in these assays?
ALDH1A1 inh: inconclusive; HPGD block: -9.3%; PNC inhibitor: -12.2; HTT ATP protect: -6.9%[0.074 µM]; CBFb RUNX1 block: -1.3%; HttQ103 aggreg: 26.7%

How did O=C(OCc1cc(=O)n2c(n1)sc1ccccc12)c1ccc(O)cc1 do in these assays?
ALDH1A1 inh: -2.2%; HPGD block: 14.1µM*; PNC inhibitor: 44.1; HTT ATP protect: 37.1%[10 µM]; CBFb RUNX1 block: inconclusive; HttQ103 aggreg: 12.1%

Results for C=CCN1C(=O)S/C(=C\c2ccc(N3CCOCC3)cc2C)C1=O ?
ALDH1A1 inh: 0.891µM*; HPGD block: inconclusive; PNC inhibitor: 3.7; HTT ATP protect: -23.1%; CBFb RUNX1 block: -5.8%; HttQ103 aggreg: inconclusive

What do the screens show for `CCc1cc2c(nc1CC)CCN(CC/C(C)=N/OCC[C@@H]1C=C[C@H](OC(C)=O)[C@H](COC(C)=O)O1)C2`?
ALDH1A1 inh: 2.4%[13.5 µM]; HTT ATP protect: 1.1%[10 µM]; CBFb RUNX1 block: 10.9%[13.1 µM]

Results for COc1ccc2c(CC(=O)Nc3ccc(OC)c(S(=O)(=O)N4CCOCC4)c3)coc2c1 ?
ALDH1A1 inh: -1.8%; HPGD block: -14.0%; PNC inhibitor: inconclusive; HTT ATP protect: -6.6%[1.9 µM]; CBFb RUNX1 block: -2.7%; HttQ103 aggreg: 21.3%

How did Cc1ccc(N=C2NC(=O)/C(=C/C=C/c3ccco3)S2)cc1 do in these assays?
ALDH1A1 inh: 4.47µM*; HPGD block: -22.5%; PNC inhibitor: 22.0; HTT ATP protect: 37.7%[10 µM]; HttQ103 aggreg: inconclusive

Results for COC(=O)c1c(O)cc(C(C)(C)C)n(-c2ccccc2)c1=O ?
ALDH1A1 inh: 1.7%; HPGD block: -5.8%; PNC inhibitor: inconclusive; CBFb RUNX1 block: 2.4%; HttQ103 aggreg: 14.5%

What do the screens show for `O=C(CSCc1ccc([N+](=O)[O-])cc1)NC1CCCCCC1`?
ALDH1A1 inh: 25.1µM*; HTT ATP protect: -2.2%; CBFb RUNX1 block: 2.3%; HttQ103 aggreg: 18.5%

Results for COc1ccc(/C(N)=N/OC(=O)N2CCOCC2)cc1 ?
ALDH1A1 inh: 15.5%; HTT ATP protect: -43.4%[10 µM]; CBFb RUNX1 block: 2.7%; HttQ103 aggreg: -9.7%[9.22 µM]

What do the screens show for `Cc1ccsc1/C=N/n1c(-c2ccco2)n[nH]c1=S`?
ALDH1A1 inh: 14.1µM*; HPGD block: 14.1µM*; PNC inhibitor: inconclusive; HTT ATP protect: -8.5%; CBFb RUNX1 block: -9.1%; HttQ103 aggreg: 11.2%
